What all share (assay type): functional
The target of experiment [1] is Solute carrier family 2, facilitated glucose transporter member 1 (Homo sapiens) (UniProt P11166). The experiment can be described thus: ST_JUDE_LEISH: Cytotoxicity at 2uM final concentration against transgenic Leishmania Mexicana promastigotes LmGLUT1 that are glucose transport deficient and complemented with the human glucose transporter GLUT1. Activity is measured by DNA content using SYBR green in vitro.

The target in experiment [2] is Hexose transporter 1 (Plasmodium falciparum) (UniProt O97467). The experiment can be described thus: ST_JUDE_LEISH: Cytotoxicity at 2uM final concentration against transgenic Leishmania Mexicana promastigotes LmPfHT that are glucose transport deficient and complemented with the Plasmodium falciparum hexose transporter. Activity is measured by DNA content using SYBR green in vitro.

In experiment [3] the target is Glucose transporter (Leishmania mexicana) (UniProt O61059). The experiment can be described thus: ST_JUDE_LEISH: Cytotoxicity at 2uM final concentration against transgenic Leishmania Mexicana promastigotes LmGT2 that are glucose transport deficient and complemented with the L. Mexicana glucose transporter 2. Activity is measured by DNA content using SYBR green in vitro.

Structures are written as SMILES.

Sequence of Solute carrier family 2, facilitated glucose transporter member 1 (Homo sapiens) (P11166 whole entry): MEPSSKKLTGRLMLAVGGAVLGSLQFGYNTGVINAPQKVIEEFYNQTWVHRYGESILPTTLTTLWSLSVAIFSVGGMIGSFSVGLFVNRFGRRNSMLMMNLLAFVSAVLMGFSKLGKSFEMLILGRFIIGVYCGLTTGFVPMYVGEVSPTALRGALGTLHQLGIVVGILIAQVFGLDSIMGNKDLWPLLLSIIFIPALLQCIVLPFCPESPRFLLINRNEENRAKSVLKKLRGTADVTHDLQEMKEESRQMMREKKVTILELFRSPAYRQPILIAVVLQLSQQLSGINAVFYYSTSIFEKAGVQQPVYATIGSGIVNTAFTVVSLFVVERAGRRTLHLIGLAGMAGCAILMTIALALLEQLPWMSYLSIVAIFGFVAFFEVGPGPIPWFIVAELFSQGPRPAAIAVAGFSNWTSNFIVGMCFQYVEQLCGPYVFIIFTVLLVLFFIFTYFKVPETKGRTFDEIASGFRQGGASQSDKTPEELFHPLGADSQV

Take `CCn1ccc2c(N3CCCS3(=O)=O)cc(C(=O)N[C@@H](Cc3ccccc3)[C@H](O)CNC(C)(C)CCCC(C)C)cc21`: the inhibition (in general, the change of the read-out against control, counted positive when it falls) in experiment [1] came to 7.39%; in experiment [2], 7.48%; in experiment [3], 2.41%.

As for `CCOc1cc2ccccc2cc1CNCCCCCCNCc1cc2ccccc2cc1OCC`, the inhibition in experiment [1] turned out to be 5.01%; in experiment [2] it was 7.4%; in experiment [3], 0.64%.

Regarding `C=C[C@]1(C)C[C@@H](OC(=O)NC(=O)C2CCN(C(=O)CSc3ccccc3)CC2)[C@]2(C)[C@H](C)CC[C@]3(CCC(=O)[C@H]32)[C@@H](C)[C@@H]1O`, the inhibition turned out to be 10.2% in experiment [1], 11.6% in experiment [2] and 5.56% in experiment [3].

In the case of `O=C(Cc1cccc(Cl)c1)Nc1cccc(-c2c[nH]c3nc(Nc4ccccc4)ncc23)c1`, the inhibition in experiment [1] is 3.42%; in experiment [2] it was -0.54%; in experiment [3] it was 0.7%.

As for `FC(F)(F)c1ccc2[nH]c(-c3cccc(-c4ccc(CNCCc5ccncc5)cc4)c3)nc2c1`, the inhibition in experiment [1] is 1.9%; in experiment [2] it was 0.52%; in experiment [3] it was -0.21%.

Take `O=S(=O)(c1ccc(OCc2ccc(Cl)cc2)cc1)c1cc2c(cc1OCc1ccccc1)CCN(C1CCC1)CC2`: the results for the inhibition in experiment [1], in experiment [2] and in experiment [3] were 7.19%, 4.84% and 7.79%, respectively.

Consider `COc1ccc(NC(=O)[C@H](Cc2ccccc2)Nc2cc(C)nc(NCCc3ccc(F)cc3)n2)cc1`, for which the inhibition in experiment [1] was found to be 11.8%; in experiment [2] it was 13%; in experiment [3], 10%.

On to `CN(C)Cc1cccc(-c2ccc(NC(=O)c3ccc4c(=O)n(C5CCCCC5)cnc4c3)cc2)c1`, for which the values for the inhibition in experiment [1], in experiment [2] and in experiment [3] were 76%, 80.4% and 79.8%, respectively.

`CCC[C@@H]([C@@H](Cc1ccc(C)s1)C(=O)N[C@@H](CNC(C)=O)C(=O)Nc1nccs1)N(O)C=O`: the results for the inhibition in experiment [1], in experiment [2] and in experiment [3] were 12%, 9.56% and 8.72%, respectively.

In the case of `COc1ccc2[nH]cc(C3CCN(CCCCNC(=O)c4ccc(NC(=O)c5ccc(Cl)cc5)cc4)CC3)c2c1`, the inhibition in experiment [1] turned out to be 4.59%; in experiment [2], 4.04%; in experiment [3], 5.72%.

Regarding `Cc1ccc(NC(=O)Cc2noc(CC3CCCN3C(=O)N[C@@H](C)c3ccccc3)n2)cc1` (some centres not stated), the inhibition in experiment [1] turned out to be 3.91%; in experiment [2] it was 2.95%; in experiment [3], 1.32%.

As to `O=C(Nc1cccc(-c2ccc(CN3CCNCC3)cc2)c1)c1cccc(Cl)c1`, the inhibition in experiment [1] was -0.47%; in experiment [2], -1.87%; in experiment [3], -2.68%.

Consider `CN1CCC(NCc2cccc(-c3cccc(-c4nc5cc(C(F)(F)F)ccc5[nH]4)c3)c2)CC1`, for which the inhibition in experiment [1] is 2.34%; in experiment [2] it was 0.79%; in experiment [3] it was 1.42%.

As for `c1ccc2c(NCCOCCNc3c4ccccc4nc4ccccc34)c3ccccc3nc2c1`, the inhibition in experiment [1] was found to be 1.61%; in experiment [2] it was 2.67%; in experiment [3] it was 3.48%.

For `O=C(CN1CCC2(CCC1=O)CC(=O)c1ccccc1O2)NCCN1CCOCC1` (configuration not stated), the results for the inhibition in experiment [1], in experiment [2] and in experiment [3] were 2.45%, 7.44% and 4.93%, respectively.

Regarding `CC1(C)N=C(N)N=C(N)N1OCc1ccc2c(c1)OCO2`, the results for the inhibition in experiment [1], in experiment [2] and in experiment [3] were 9.15%, 6.63% and 13.4%, respectively.

Take `CCCc1cn2c3c(cc(C(=O)N[C@@H](Cc4ccccc4)[C@H](O)CNC4CCOCC4)cc13)N(CC)S(=O)(=O)CC2`: the inhibition in experiment [1] stood at 1.86%; in experiment [2], 2.35%; in experiment [3] it was 1.03%.

Take `CCN(CC)CCN(Cc1ccc(-c2ccc(C(F)(F)F)cc2)cc1)C(=O)Cn1c(CCc2ccccc2F)nc(=O)c2ccccc21`: the inhibition in experiment [1] is 3.8%; in experiment [2], 3.39%; in experiment [3], 2.3%.

For `O=C(NCc1ccc(Cl)c(Cl)c1)c1ccc(-c2nc3ccc(F)cc3[nH]2)cc1`, the inhibition came to 12.4% in experiment [1], 11.1% in experiment [2] and 11.6% in experiment [3].

Consider `CCOc1ccccc1NC(=O)Nc1ccc2c(c1)CCN(C1CCC1)CC2`, for which the inhibition was determined as 9.64% in experiment [1], 6.1% in experiment [2] and 10.2% in experiment [3].

As for `CN(C)CCNCc1ccc(-c2ccc(-c3nc4cc(F)ccc4[nH]3)cc2)cc1`, the inhibition was determined as 9.57% in experiment [1], 7.88% in experiment [2] and 5.4% in experiment [3].

Turning to `CCCN(CCC)C(=O)c1cc(C(=O)N[C@@H](Cc2ccccc2)[C@H](O)CNC2CC2)cc(N2CCCCS2(=O)=O)c1`, the inhibition in experiment [1] was determined as 2.88%; in experiment [2], 2.88%; in experiment [3], 1.62%.

Take `Oc1cc(NCc2ccccc2NCc2ccc(Cl)c(Cl)c2)nc2ccccc12`: the inhibition was 2.41% in experiment [1], 3.68% in experiment [2] and 3.11% in experiment [3].

Turning to `Nc1ncc(-c2ccc3ncccc3c2)c(N)n1`, the inhibition is 0.18% in experiment [1], 0.97% in experiment [2] and 1.18% in experiment [3].

Turning to `CCOc1cc(C(=O)NC2CC(C)(C)NC(C)(C)C2)ccc1-c1cc2cc(Cl)c(Cl)cc2[nH]1`, the inhibition is -1.95% in experiment [1], -1.26% in experiment [2] and -0.02% in experiment [3].

On to `CN(C)CCOc1cc(NC(=O)Nc2ccc(Oc3ccccc3)cc2)ccc1I`, for which the inhibition is 1.79% in experiment [1], 1.64% in experiment [2] and -1.47% in experiment [3].

Regarding `CC(CN(C)C)C(=O)Nc1cccc(-c2cccc(-c3nc4cc(F)ccc4[nH]3)c2)c1` (configuration not stated), the inhibition in experiment [1] is -2.1%; in experiment [2], -1.06%; in experiment [3], -3.91%.

With `Cc1cc(C)c(C)c(S(=O)(=O)N2CCCCC(c3ccc(F)c(F)c3)=N2)c1C`, the inhibition is 2.94% in experiment [1], -0.61% in experiment [2] and 6.62% in experiment [3].

With `CCCCCCn1c(Sc2ccc(C#N)c([N+](=O)[O-])c2)nnc1-c1ccc(OC)cc1`, the inhibition is 5.67% in experiment [1], 5.13% in experiment [2] and -3.74% in experiment [3].

With `CN(C)CCN(C)Cc1ccc(-c2ccc3c(Nc4ccc(Oc5ccccc5)cc4)ccnc3c2)o1`, the inhibition came out at 0.78% in experiment [1], 2.26% in experiment [2] and 2.63% in experiment [3].

As for `Cc1ccc(NC(=S)N2CCCN(CCCCCNC(=O)/C=C/c3ccc(Cl)c(Cl)c3)CC2)cc1Cl`, the inhibition in experiment [1] was -0.25%; in experiment [2], -1.02%; in experiment [3], 0.36%.

As for `CCc1cn2c3c(cc(C(=O)N[C@@H](Cc4ccccc4)[C@H](O)CNC4CCCCC4)cc13)N(C)S(=O)(=O)C2`, the inhibition was determined as 2.09% in experiment [1], 2.23% in experiment [2] and 2.69% in experiment [3].

With `COc1ccc(CNCC2CCC(CNCCc3ccccc3)CC2)cc1Cl` (configuration not stated), the inhibition stood at 1.1% in experiment [1], 2.42% in experiment [2] and 2.3% in experiment [3].

Regarding `CC(=O)Nc1ccc(C(=O)Nc2cccc(-c3cccc(-c4nc5cc(C(F)(F)F)ccc5[nH]4)c3)c2)cn1`, the inhibition in experiment [1] was -0.64%; in experiment [2], -2.32%; in experiment [3] it was -1.64%.

Values taken from ChEMBL document CHEMBL3433997, “St. Jude Leishmania screening dataset” (2016).
